From PubChem
TDP1 cell CPT – qHTS for Inhibitors of human tyrosyl-DNA phosphodiesterase 1 (TDP1): qHTS in cells in presence of CPT; Potency, µM (series often up to 46.2 µM), for the others: at the top dose activity change, negative = growth inhibition, most hits filed as inhibitors; 12% of 420,000 active; chicken DT40 Tdp1-/-;hTDP1 cells + 20 nM CPT, ATP luminescence, 48 h; further: potency means the concentration at half of the fitted maximal effect; nearly all actives have a fitted effect of over 55% in size
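Cell growth measured by CellTiter-Glo luminescence after a minimum 48 h, 37 C compound exposure with 20 nM CPT in Tdp1-knockout DT40 cells stably expressing hTDP1, seeded 400/well; qHTS titration format.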
TDP1 cell noCPT – qHTS for Inhibitors of human tyrosyl-DNA phosphodiesterase 1 (TDP1): qHTS in cells in absence of CPT; Potency, µM (titrated, usually from 46.2 µM), for the others: top-dose activity change, negative = growth inhibition, hits mostly inhibitors; DT40 Tdp1-/- hTDP1 cells, no CPT, ATP luminescence, 48 h; 15% of 420,000 active; further: potency means the concentration at half of the fitted maximal effect; nearly all actives have a fitted effect of over 55% in size
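Readout: luminescence from CellTiter-Glo after 30 min in the dark at RT. Cells: DT40 Tdp1-/- with stable hTDP1, 400/well. Exposure: compounds alone, ≥48 hr, 37 °C.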
IL-1B inflam inh – qHTS for Inhibitors of Inflammasome Signaling: IL-1-beta AlphaLISA Primary Screen; 4.7% of 360,000 active; activity change, % at 57.5 µM; THP-1 LPS/ATP IL-1B secretion, AlphaLISA, 16 h; active compounds read low; in the data active means activity change below about -50%; inconclusive means mostly about -30% to -49%
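Secreted IL-1B measured by AlphaLISA bead assay after 16 h compound exposure of THP-1 cells; compounds (final up to 57.5 uM) added 1 h before LPS (250 ng/mL) and ATP (1.25 mM) stimulation; lower signal means less secretion.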
TDP1 block – qHTS Assay for Inhibitors of Tyrosyl-DNA Phosphodiesterase (TDP1) | Potency, µM (series often up to 130 µM), for inactives: top-dose activity change, negative = inhibition, most hits filed as inhibitors | AID 485290, 2010 | 0.28% of 350,000 active | recombinant TDP1, AlphaScreen DNA substrate cleavage; further: potency means the concentration at half of the fitted maximal effect; nearly all actives have a fitted effect of over 40% in size
Target sequence (Q9NUW8 whole entry, looked up): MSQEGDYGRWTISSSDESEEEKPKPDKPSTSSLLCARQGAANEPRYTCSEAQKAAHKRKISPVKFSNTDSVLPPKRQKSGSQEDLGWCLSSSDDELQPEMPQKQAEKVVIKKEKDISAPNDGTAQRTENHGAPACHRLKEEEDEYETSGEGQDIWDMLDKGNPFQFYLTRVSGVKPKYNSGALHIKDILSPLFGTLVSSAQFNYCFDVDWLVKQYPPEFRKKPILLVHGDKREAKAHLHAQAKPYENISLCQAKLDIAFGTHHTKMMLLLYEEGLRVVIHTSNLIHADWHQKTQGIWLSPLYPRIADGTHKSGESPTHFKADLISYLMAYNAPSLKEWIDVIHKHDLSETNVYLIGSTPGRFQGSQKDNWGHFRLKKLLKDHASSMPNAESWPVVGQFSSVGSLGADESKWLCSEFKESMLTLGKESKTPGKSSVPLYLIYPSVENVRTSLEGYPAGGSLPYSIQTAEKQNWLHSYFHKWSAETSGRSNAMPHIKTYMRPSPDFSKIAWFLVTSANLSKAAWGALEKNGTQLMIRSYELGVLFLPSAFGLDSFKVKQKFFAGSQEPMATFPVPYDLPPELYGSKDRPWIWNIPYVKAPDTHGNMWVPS
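Enzyme-compound mixtures sat 15 min at room temperature, followed by a 5 min reaction with 15 nM final substrate and 10 min with AlphaScreen beads. Recombinant human Tdp1 was used at 1 nM final.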
Six1-Eya2 inh – qHTS Assay for Inhibitors of the Six1/Eya2 Interaction; 0.56% of 360,000 active; AID 651725, 2012; activity change, % (no concentration beside the values); AlphaScreen GST-Six1/His-Eya2 binding, biochemical; active compounds read low; Homeobox protein SIX1 (Homo sapiens) + Protein phosphatase EYA2 (Homo sapiens), …; in the data active means activity change below about -65%; inconclusive means mostly about -30% to -63%
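Homogeneous AlphaScreen proximity assay pairing GST-Six1 with His-tagged Eya2 (added as 5X mix: 250 nM and 500 nM) in 50 mM Tris pH 8.0, 300 mM NaCl, 1 mM TCEP. Glutathione donor and nickel acceptor beads; 1 h, 37 °C, dark.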
CtBP-E1A blk – qHTS Assay for Inhibitors of the CtBP/E1A Interaction; activity change, % (concentration not given with the values); AID 651724, 2012; AlphaScreen GST-E1A/His-CtBP binding, 1536-well; active compounds read low; 0.49% of 340,000 active; in the data active means activity change below about -65%; inconclusive means mostly about -30% to -63%
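Steps: dispense buffer (Tris pH 8.0, NaCl 300 mM, TCEP 1 mM, BSA, Tween 20); add 5X protein mix (GST-E1A, His-CtBP, 125 nM each); pin 23 nL compound; 2 h at 37 °C, dark; add 5X beads (50 ug/mL); 1 h; read.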
Starred values were filed as active, the others as inactive. In the library only some 18% were active in any assay of this set; here they are far more common. Unless noted, the call rests on the fitted dose curve; in most records, active means well fitted curve in the direction sought with a large enough effect; inconclusive means small, poorly fitted or top-dose-only effect, or another doubt; inactive means no such curve, though single readings can be large; an effect the other way counts as inactive or inconclusive. On the % scale 0 is the no-effect control and ±100 the full control effect.

What do the screens show for `O=C(O)c1ccc(N2C(=O)c3ccccc3C2=O)cc1[N+](=O)[O-]`?
TDP1 cell CPT: 11.5%; TDP1 cell noCPT: -14.2%; IL-1B inflam inh: 7.5; Six1-Eya2 inh: 7.8; CtBP-E1A blk: -0.3

How did CCOC(=O)/C=c1/s/c(=C/c2ccc3cc(OC)ccc3c2)c(=O)n1CC(=O)NCC1CCCO1 (stereo not drawn) do in these assays?
TDP1 cell CPT: 16.4µM*; TDP1 cell noCPT: 10.3µM*; IL-1B inflam inh: 0.0; Six1-Eya2 inh: 1.5; CtBP-E1A blk: 3.9

What do the screens show for `N#Cc1cc2c(=O)n3ccccc3nc2n(Cc2ccco2)c1=NC(=O)c1ccco1`?
TDP1 cell CPT: 3.7%; TDP1 cell noCPT: -29.5%; IL-1B inflam inh: -3.7; TDP1 block: 0.0%; Six1-Eya2 inh: -28.9; CtBP-E1A blk: inconclusive

What do the screens show for `CCOC(=O)C1CCN(C(=O)Cn2cnc3sc(C)c(S(=O)(=O)N4CCC(C)CC4)c3c2=O)CC1`?
TDP1 cell CPT: 1.6%; TDP1 cell noCPT: -19.8%; IL-1B inflam inh: -9.8; TDP1 block: 2.1%; Six1-Eya2 inh: 0.5; CtBP-E1A blk: 1.2

Results for O=C(NCC(=O)N1CCN(Cc2ccccc2)CC1)c1cc(Cl)cc([N+](=O)[O-])c1 ?
TDP1 cell CPT: 16.4µM*; TDP1 cell noCPT: inconclusive; IL-1B inflam inh: 9.3; TDP1 block: 0.3%; Six1-Eya2 inh: -0.9; CtBP-E1A blk: 8.4

Results for CCOC(=O)c1cn(Cc2c(C)c(C)c(C)c(C)c2C)nn1 ?
TDP1 cell CPT: 16.4µM*; TDP1 cell noCPT: 23.1µM*; IL-1B inflam inh: 21.8; TDP1 block: 5.3%; Six1-Eya2 inh: 14.8; CtBP-E1A blk: -6.3

Results for Cc1ccc(S(=O)(=O)N2C[C@H]3n4c(=O)ccc(=O)n4C[C@H](OC(=O)NC4CC4)[C@@]3(O)C2)cc1 ?
TDP1 cell CPT: -12.6%; TDP1 cell noCPT: -12.1%; IL-1B inflam inh: 17.0; Six1-Eya2 inh: 2.5; CtBP-E1A blk: 3.1

Results for Cc1ccc(-c2nc3ccc(Cl)cn3c2CC(C)(C)C)cc1 ?
TDP1 cell CPT: inconclusive; TDP1 cell noCPT: -27.0%; IL-1B inflam inh: 26.9; Six1-Eya2 inh: 9.8; CtBP-E1A blk: 1.4

Results for N#CC1=C(N)Oc2n[nH]c(-c3cccs3)c2C1c1cccs1 (stereo not drawn) ?
TDP1 cell CPT: inconclusive; TDP1 cell noCPT: -28.3%; IL-1B inflam inh: -90.6*; TDP1 block: 2.2%; Six1-Eya2 inh: -5.0; CtBP-E1A blk: -4.1

Results for NS(=O)(=O)c1ccc(CNC(=O)NC2(c3ccccc3)CC2)cc1 ?
TDP1 cell CPT: 3.8%; TDP1 cell noCPT: -11.0%; IL-1B inflam inh: 22.7; TDP1 block: 2.6%; Six1-Eya2 inh: 4.7; CtBP-E1A blk: 8.5

How did Cc1c(C2CCN(CCc3ccccc3)CC2)noc1-c1ccc(Cl)cc1 do in these assays?
TDP1 cell CPT: 11.6µM*; TDP1 cell noCPT: 9.2µM*; TDP1 block: 6.1%

What do the screens show for `COc1ccc(NS(=O)(=O)c2cc(NC(=O)c3cccnc3Cl)ccc2N2CCCC2)cc1`?
TDP1 cell CPT: inconclusive; TDP1 cell noCPT: inconclusive; IL-1B inflam inh: -17.4; TDP1 block: 8.2%; Six1-Eya2 inh: -12.1; CtBP-E1A blk: -2.0

What do the screens show for `COc1ccc(OC)c(NC(=O)Nc2nc(C(N)C(C)C)cs2)c1` (stereo not drawn)?
TDP1 cell CPT: inconclusive; TDP1 cell noCPT: inconclusive; IL-1B inflam inh: -63.5*; Six1-Eya2 inh: -20.7; CtBP-E1A blk: -14.7

How did CCc1ccccc1NC(=O)c1cc2nc(-c3ccc(OC)c(OC)c3)cc(C(F)(F)F)n2n1 do in these assays?
TDP1 block: 6.3%

What do the screens show for `CCOC(=O)c1c(CN2CCOCC2)n(-c2ccccc2)c2cc(Br)c(O)c(CN(C)C)c12`?
TDP1 cell CPT: inconclusive; TDP1 cell noCPT: inconclusive; IL-1B inflam inh: inconclusive; TDP1 block: -1.5%; Six1-Eya2 inh: 0.8; CtBP-E1A blk: -2.1

Results for COc1ccc(CC(=O)NCC(c2cccs2)S(=O)(=O)c2ccc(C)cc2)cc1 (stereo not drawn) ?
TDP1 cell CPT: inconclusive; TDP1 cell noCPT: 25.9µM*; TDP1 block: 5.2%

How did CC(=O)Nc1ccc(S(=O)(=O)N2CCC(Oc3ccc(-n4cnnn4)cc3)CC2)cc1 do in these assays?
TDP1 cell CPT: inconclusive; TDP1 cell noCPT: inconclusive; IL-1B inflam inh: 15.0; TDP1 block: 4.7%; Six1-Eya2 inh: -5.7; CtBP-E1A blk: -7.7

How did CCOc1ccc(OCCCC(=O)NC2=NCCS2)cc1 do in these assays?
TDP1 cell CPT: 7.7%; TDP1 cell noCPT: -7.9%; IL-1B inflam inh: 5.4; TDP1 block: 0.0%; Six1-Eya2 inh: -0.7; CtBP-E1A blk: -0.8

How did CCOc1ccc(-c2cc3nc(C4CCN(C(=O)OC(C)(C)C)CC4)c(C(=O)Nc4ccc(C)cc4C)cn3n2)cc1 do in these assays?
TDP1 cell CPT: 18.4µM*; TDP1 cell noCPT: 20.6µM*; TDP1 block: 3.8%

Results for CC(NC(=O)COC(=O)c1ccc2c(c1)OCCO2)c1ccccc1 (stereo not drawn) ?
TDP1 cell CPT: -2.8%; TDP1 cell noCPT: -13.6%; IL-1B inflam inh: -3.0; TDP1 block: 1.1%; Six1-Eya2 inh: 0.0; CtBP-E1A blk: -3.7

Results for CCC1=NN(C(=O)c2cccnc2)C(O)(C(F)(F)F)C1 (stereo not drawn) ?
TDP1 cell CPT: 16.4µM*; TDP1 cell noCPT: inconclusive; IL-1B inflam inh: 0.4; TDP1 block: -5.6%; Six1-Eya2 inh: 0.4; CtBP-E1A blk: -7.9

How did CCCc1nc(C)cc(N2CCN(c3ccccc3)CC2)n1 do in these assays?
TDP1 cell CPT: 29.1µM*; TDP1 cell noCPT: 20.6µM*; IL-1B inflam inh: -3.1; Six1-Eya2 inh: 13.5; CtBP-E1A blk: 3.5

How did O=C(CSc1nc(-c2ccco2)cc(C(F)(F)F)n1)Nc1ccc2c(c1)CCC2 do in these assays?
TDP1 cell CPT: inconclusive; TDP1 cell noCPT: inconclusive; IL-1B inflam inh: 12.1; TDP1 block: 4.5%; Six1-Eya2 inh: 6.6; CtBP-E1A blk: -3.8

How did c1ccc(Nc2nc(Nc3ccccc3)nc(N3CCNCC3)n2)cc1 do in these assays?
TDP1 cell CPT: inconclusive; TDP1 cell noCPT: inconclusive; IL-1B inflam inh: -70.8*; TDP1 block: 6.0%; Six1-Eya2 inh: -12.6; CtBP-E1A blk: inconclusive

Results for O=C(Nc1ccc(F)cc1)Nc1nnc(SCC(=O)N2CCCCC2)s1 ?
TDP1 cell CPT: inconclusive; TDP1 cell noCPT: 3.26µM*; TDP1 block: 2.6%
